# In PubChem BioAssay (NCI):
# About 79,000 compounds went through this panel and 15% of them were active in at least one assay; those are over-represented in the sample as a whole. Values without a mark were called inactive. Activity calls are given as the source filed them. Rule as the data show it: active = growth inhibition above about 70%; inactive = the rest.
# Experiments:
# [1] = NCI Yeast Anticancer Drug Screen. Data for the rad50 strain (AID 155);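 also: 0% = growth of vehicle-only cultures of the same strain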; details: S. cerevisiae rad50 strain growth inhibition, active compounds read high
# Procedure, shortened: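 Relative growth inhibition (compound vs vehicle) was measured in yeast with a defined repair-gene alteration.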
# [2] = NCI Yeast Anticancer Drug Screen. Data for the mec2-1 strain (AID 157); details: S. cerevisiae mec2-1 strain, active compounds read high
# Procedure, shortened: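 Mutant yeast (mec2-1) grown with compound; growth inhibition relative to vehicle control reported.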
# [3] = NCI Yeast Anticancer Drug Screen. Data for the sgs1 mgt1 strain (AID 161);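 also: 0% = growth of cultures given vehicle only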; details: S. cerevisiae sgs1 mgt1 strain, active compounds read high
# Procedure, shortened: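 Growth of a repair-deficient yeast mutant was monitored after compound treatment and expressed as inhibition relative to vehicle-treated cultures.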
# [4] = NCI Yeast Anticancer Drug Screen. Data for the cln2 rad14 strain (AID 165);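 also: 0% = growth equal to vehicle treated cultures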; details: S. cerevisiae cln2 rad14 strain, active compounds read high
# Procedure, shortened: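 Readout is yeast growth inhibition versus vehicle-treated controls, using a strain with cln2 and rad14 alterations exposed to compound.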
# [5] = NCI Yeast Anticancer Drug Screen. Data for the bub3 strain (AID 167); details: S. cerevisiae bub3 mutant strain, active compounds read high
# Procedure, shortened: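 Screening used yeast with an engineered genetic alteration affecting cell cycle control. Compound-exposed cultures were compared with vehicle cultures, and reduced growth was taken as inhibition.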
# [6] = NCI Yeast Anticancer Drug Screen. Data for the mlh1 rad18 strain (AID 175); details: S. cerevisiae mlh1 rad18 strain growth inhibition, active compounds read high
# Procedure, shortened: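 Genetically defined yeast (DNA repair-deficient) exposed to compounds; growth inhibition determined relative to vehicle.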
# [7] = at 5.0 µM (retest, dose inferred, filed as 0.5)
# [8] = at 50.0 µM (retest, dose inferred, filed as 5.0)
Structure (SMILES),"growth inhibition [1, 7]","growth inhibition [1, 8]",growth inhibition ([1]; at 50.0 µM),"growth inhibition [2, 7]","growth inhibition [2, 8]",growth inhibition ([2]; at 50.0 µM),"growth inhibition [3, 7]","growth inhibition [3, 8]",growth inhibition ([3]; at 50.0 µM),"growth inhibition [4, 7]","growth inhibition [4, 8]",growth inhibition ([4]; at 50.0 µM),"growth inhibition [5, 7]","growth inhibition [5, 8]",growth inhibition ([5]; at 50.0 µM),"growth inhibition [6, 7]","growth inhibition [6, 8]",growth inhibition ([6]; at 50.0 µM)
Brc1ccc(N=Nc2ccc(-c3ccc[cH-]3)cc2)cc1.[Fe+2].c1cc[cH-]c1,3%,-3%,16.1%,4%,1%,6.65%,7%,-14%,6.3%,8%,11%,5.75%,6%,9%,45.4%,-2%,1%,14.7%
COC(=O)C(=[N+]=[N-])C(=O)c1ccc(Cl)cc1,2%,30%,81% (active),2%,13%,96.2% (active),2%,40%,50.7%,0%,19%,44.4%,-14%,-14%,28.9%,-3%,18%,40.5%
CCN1CCNc2c3cc(OC)ccc3nc3c([N+](=O)[O-])ccc1c23,-10%,37%,42.2%,-19%,7%,15.2%,-9%,0%,39.8%,-2%,40%,7.8%,1%,2%,-3.6%,-41%,41%,71.7% (active)
CN(C)CC(CN(C)C)C(=O)c1ccc(Oc2ccc(Cl)cc2)cc1,72% (active),98% (active),7.8%,60%,99% (active),52.3%,85% (active),99% (active),50.9%,36%,98% (active),5.15%,72% (active),99% (active),51.6%,92% (active),98% (active),6.95%
CCc1[nH]c2ccccc2c1C(c1c(CC)[nH]c2ccccc12)C1CCCCC1=O (configuration not stated),1%,91% (active),93.2% (active),-8%,97% (active),88.8% (active),-10%,96% (active),92.2% (active),0%,95% (active),95.2% (active),0%,95% (active),79.8% (active),-9%,97% (active),95.6% (active)
NC(=O)c1cccn1Cc1ccccc1SSc1ccccc1Cn1cccc1C(N)=O,32%,98% (active),89.5% (active),31%,99% (active),95.7% (active),47%,99% (active),94.2% (active),16%,98% (active),90.9% (active),24%,99% (active),92.8% (active),21%,98% (active),94.4% (active)
COc1ccc2c(c1)[n+]([O-])c(-c1ccc(Cl)cc1)c(N)[n+]2[O-],33%,98% (active),99.2% (active),29%,98% (active),99.3% (active),39%,99% (active),99.3% (active),46%,95% (active),98.8% (active),80% (active),99% (active),99.2% (active),79% (active),99% (active),99% (active)
Oc1ccc(CCCCCc2ccc(O)cc2)cc1,4%,99% (active),99.5% (active),15%,100% (active),99.6% (active),17%,100% (active),99.7% (active),1%,99% (active),99.2% (active),13%,100% (active),99.6% (active),7%,99% (active),99.5% (active)
CS(=O)(=O)OC1C(O)C(n2cnc3c(N)ncnc32)C(O)C(OS(C)(=O)=O)C1OS(C)(=O)=O (configuration not stated),0%,-2%,0.05%,1%,-3%,57.5%,-2%,-1%,3.8%,-1%,0%,-7.9%,-1%,-2%,40%,-1%,-1%,18.4%
O=C1C=CC(=O)c2c1cc1ccccc1c2O,19%,97% (active),4.45%,15%,99% (active),-10.8%,6%,98% (active),1.4%,6%,44%,27.4%,22%,96% (active),-5.75%,19%,97% (active),30.6%
CCCCc1cc2c(cc1O)CCC1C2CC[C@@]2(C)C1CC[C@@H]2O (some centres not stated),5%,96% (active),67.5%,-6%,95% (active),78.5% (active),-5%,95% (active),80.6% (active),2%,97% (active),86.8% (active),-27%,96% (active),81.7% (active),-2%,96% (active),84.6% (active)
O=[N+]([O-])c1ccc2nc(-c3ccc(Cl)cc3)[nH]c2c1,0%,91% (active),71.5% (active),-1%,89% (active),72.8% (active),-2%,89% (active),75.4% (active),-6%,83% (active),72.6% (active),1%,95% (active),81.9% (active),-15%,94% (active),78.8% (active)
CCCCCCCCNc1ncnc2c1cnn2C,-2%,69%,48.6%,4%,83% (active),43%,-2%,85% (active),54.8%,-9%,61%,98.8% (active),1%,87% (active),97.8% (active),18%,86% (active),49.9%
COc1cccc2c1[n+]([O-])c1cccc(O)c1[n+]2[O-],98% (active),99% (active),91.4% (active),99% (active),100% (active),90.4% (active),100% (active),100% (active),87.5% (active),93% (active),99% (active),88.4% (active),99% (active),100% (active),84.2% (active),97% (active),99% (active),91.7% (active)
OC(CN1CCCCC1)c1ccc2c(ccc3ccccc32)c1 (configuration not stated),21%,54%,83% (active),6%,46%,50%,35%,75% (active),88.2% (active),19%,50%,75% (active),25%,69%,91.8% (active),22%,61%,87.5% (active)
COCC(O)Cn1cc([N+](=O)[O-])nc1C (configuration not stated),4%,-1%,2.7%,1%,-3%,-5.25%,-1%,2%,-4.8%,0%,-2%,9.45%,-4%,-4%,19.2%,6%,4%,9.4%
CCCCCCCCCCCCn1cnc2ncnc(Cl)c21,6%,48%,98.2% (active),7%,54%,99% (active),11%,68%,98.7% (active),2%,28%,98.4% (active),-4%,41%,98.8% (active),6%,63%,98.6% (active)
Cc1c(Cl)ccc2c1NC(=O)C2(O)CC(=O)c1ccc(Cl)cc1 (configuration not stated),13%,98% (active),99.2% (active),14%,99% (active),99% (active),31%,100% (active),99.2% (active),31%,98% (active),99.3% (active),14%,99% (active),99.3% (active),13%,99% (active),99.2% (active)
CC(NNC(=S)N1CCCCCC1)c1cc2ccccc2cn1 (configuration not stated),52%,95% (active),86.2% (active),65%,97% (active),78.7% (active),93% (active),96% (active),86.6% (active),90% (active),91% (active),68.5%,87% (active),96% (active),83.5% (active),47%,95% (active),90.5% (active)
